Data published in PubChem BioAssay AID743269 (The Scripps Research Institute Molecular Screening Center, 2014).
Hit rate of the full screen: of about 370,000 compounds, about 2,400 (0.65%) were called active.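 The calls were made as follows: active = inhibition above the screen-wide mean plus 3 SD (cut at about 13% in these data); inactive = the rest.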 Only a selection was taken, and actives are over-represented in it overall.

Each molecule was assayed on HIV-1 integrase (with human LEDGF/p75) (assay: blockers of LEDGF/p75-dependent integrase strand transfer – biochemical, TR-FRET, high throughput, primary screen (AID 743269;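 also: signal is the Cy5 over europium emission ratio at 671 and 618 nm; 0% = plate median of compound wells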)). Conditions: TR-FRET IN-LEDGF/p75 DNA integration, Eu/Cy5; at 3.7 µM; hits give high values.

inhibition, inactive:
Cn1c(-c2ccc(F)cc2)cnc1SCC(=O)NNC(=O)Cc1ccccc1 -1.96%
O=C(CSc1nc2ccccc2s1)NN=Cc1ccc(O)cc1O -3.78%
CCOc1ccc(-n2c(SCC(=O)Nc3cc(C)c(NC(=O)c4ccccc4)cc3OC)nnc2-c2cccc(Cl)c2)cc1 -4.78%
C=CCN(Cc1ccc2c(c1)OCO2)C(C#CC1CC1)C(C)(C)C (stereo not drawn) 0.61%
CN1C(=O)c2cc(NS(C)(=O)=O)ccc2OC[C@@H]2O[C@@H](CC(=O)NCc3ccc(-c4ccccc4)cc3)CC[C@H]21 0.81%
COC(=O)C1CN(CCc2ccccc2)CCS(=O)(=O)N1Cc1ccc(F)cc1 (stereo not drawn) -0.36%
O=C(CCN1C(=O)c2ccccc2C1=O)NCCCn1ccnc1 1.21%
C[C@@H]1ON(C)[C@H]2C[C@H]3c4[nH]c5cccc(-c6ccc7c(c6)OCO7)c5c4CCN3C[C@@H]12 4.41%
CC(c1ccc(N)cc1)c1cn(C)c2ccccc12 (stereo not drawn) -3.68%
O=C(CNC(=O)c1ccccc1)OC(C(=O)Nc1cc([N+](=O)[O-])ccc1F)c1ccccc1 (stereo not drawn) -3.25%
COC(=O)C1CN(CC(C)C)CCS(=O)(=O)N1Cc1ccc(F)cc1 (stereo not drawn) -4.4%
CC(=O)Nc1nc2ncccn2c1-c1ccc(C(F)(F)F)cc1 4.33%
COC(CNC(=O)[C@H](Cc1ccccc1)NC1(C(=O)NC2CCCCC2)CCCCC1)OC 2.51%
COC(=O)[C@]12C[C@H](CC(=O)NCc3cccs3)C(=O)N(CCc3ccc(OC)c(OC)c3)C1=C[C@H](C(C)C)O[C@@H]2C1CC1 4.37%
O=C(Nc1nc2ccc(Cl)cc2s1)c1cc(-c2ccc(Cl)cc2)nc2ccccc12 6.18%
CCN(CC)C(=O)CC[C@@H]1CC[C@]2(CCCN(S(=O)(=O)C3CCCCC3)C2)O1 -3.12%
Cc1ccc(S(=O)(=O)N2CCN(C)CC2)cc1C(=O)NC1CCCCC1 2.41%
C=CCn1c(SCC(=O)CC(=O)OCC)nc2cc(C(=O)N3CCC(C(N)=O)CC3)ccc2c1=O -1.71%
O=C(Nc1cc2c3c(c1)C1CCCC1CN3CC1CCCC21)c1ccc([N+](=O)[O-])cc1 (stereo not drawn) 0.76%
CCOC(=O)CN1C(=O)C(O)(CC(=O)c2ccccn2)c2ccccc21 (stereo not drawn) 3.17%
COC(=O)[C@]12C[C@H](CC(=O)N3CCOCC3)C(=O)N(Cc3ccc(Cl)cc3Cl)C1=C[C@H](COCc1ccccc1)O[C@@H]2C 0.62%
CC1CN(/C=C/C(=O)C(F)(F)F)CC(C)O1 (stereo not drawn) 1.92%
Cc1ccc(C)c(NC(=O)CCS(=O)(=O)c2ccccc2)c1 1.44%
Cc1ccc(NC(=O)c2cc(C)nn2-c2ccccc2)c(C)c1 -1.51%
Cc1ccccc1C(=O)N1CCC(C(=O)Oc2ccc(C#N)cc2)CC1 -4.31%
O=[N+]([O-])c1ccc(NS(=O)(=O)c2ccccc2)c(Cl)c1 7.69%
Cc1ccc(C2=CCN(C)C(=O)N2c2ccc(Cl)cc2)cc1 0.69%
CC(CCN1CCC(C(O)(c2ccccc2)c2ccccc2)CC1)Oc1ccc(Cl)cc1 (stereo not drawn) -0.76%
Cc1ccc(/C=N/NC(=O)c2sccc2OCc2ccc(F)cc2)cc1 -2.37%
CC(=O)Nc1ccc(OC[C@@H](O)CN2CCC(C(O)(c3ccccc3)c3ccccc3)CC2)cc1 -1.09%
CC1CCN(C(=O)COC(=O)CCC(=O)c2cccs2)CC1 0.03%
CC(C)CSc1nnc(-c2cccnc2)n1Cc1ccccc1 1.09%
O=C(Cc1coc2ccc3ccccc3c12)NCc1cccs1 0.4%
Cc1ccc(-n2c(SCC(=O)Nc3ccc(S(=O)(=O)Nc4nccs4)cc3)nnc2-c2cccnc2)cc1 8.17%
COc1cccc(CSc2nnc(-c3cccnc3)n2Cc2ccccc2)c1 -2.05%
CCc1c(-c2ccccc2)nc(N)c(C#N)c1-c1cccs1 0.5%
CCOC(=O)[C@@]12CN(C(=O)OC(C)(C)C)CC=C1N(Cc1ccc(OC)cc1)C(=O)[C@H]2CC(=O)NCc1ccc(OC)c(OC)c1 -2.96%
CN(C(=O)COC(=O)c1cc(=O)[nH]c2ccccc12)C1CCCCC1 -9.3%
O=C(CSc1nc2ccccc2nc1N1CCCCC1)N1CCN(S(=O)(=O)c2cccc([N+](=O)[O-])c2)CC1 7.35%
COc1cccc(CNC(=O)CNS(=O)(=O)c2ccc3nc(C)sc3c2)c1OC 2.85%
O=C(N/C(=C\c1ccc(O)cc1)C(=O)N1CCCCC1)c1ccccc1 3.65%
COc1ccc(CNC(=O)C(C)NCc2ccccc2Cl)cc1 (stereo not drawn) -0.38%
COC(=O)C1CN(CC(C)C)CCS(=O)(=O)N1Cc1ccc(C)cc1 (stereo not drawn) 1.62%
CC(C)(C)NC(=O)C(c1cccnc1)N(C(=O)c1cnco1)c1ccc(C(C)(C)C)cc1 (stereo not drawn) 0.93%
C[C@H](NC(=O)c1ccccc1Cl)C(=O)OCC(=O)N1CCN(c2ccccc2)CC1 1.43%
O=C(CSc1nnc(-c2ccccn2)n1-c1ccccc1)Nc1ccc2cn[nH]c2c1 3.75%
COC(=O)c1cc(S(=O)(=O)N2CCN(C(=O)C3CCCO3)CC2)cn1C (stereo not drawn) 8.59%

inhibition, active:
COc1ccc2[nH]c3c(C)c4cc[n+](C)cc4c(C)c3c2c1 28%
Cc1ccc(C(=O)N2CCCc3ccccc32)c(Cl)c1 38%
COc1cccc(NC(=O)COC(=O)/C=C/c2ccco2)c1 20.4%
O=C(Nc1nc(-c2ccco2)c(-c2ccco2)s1)c1ccco1 68.8%
COc1ccc(C2CC(c3cccs3)=NN2C(=O)COC(=O)c2cc3ccccc3cc2O)cc1OC (stereo not drawn) 23%
C=CC1=C(C(=O)O)N2C(=O)[C@@H](NC(=O)/C(=N\OCC(=O)O)c3csc(N)n3)[C@H]2SC1 19.9%
O=C1OC(/C=C/c2ccccc2)=NC/1=C/c1ccco1 23.8%
Nc1ccc2nc3c(=O)[nH]c(=S)[nH]c3nc2c1 39.9%
NC(=O)c1ccccc1NC(=O)c1ccccc1F 30.1%
Cc1ccc(N=C2NC(=O)/C(=C/C=C/c3ccco3)S2)cc1C 16.8%
COC(=O)C1=C(C)N(C)C(=O)NC1c1ccc([N+](=O)[O-])o1 (stereo not drawn) 46.5%
